The supplement of paper PMC6555819

Experiments:
Assay in all cases: PBM binding z-score (relative to random genomic background probes); higher = stronger binding; sequences stand for … in GC…GCGATTGACAGCGTAGAATGAAGG
[1] = test system: FXR:RXRa (NR concentration 270 nM, RXRa partner concentration 90 nM)
How it was run: (§1)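 Custom Agilent 4×180K protein-binding microarrays carried double-stranded probes, each with a 34-nt variable region. These regions held direct-repeat seeds, single-nucleotide variants, half-site ablations and random human genomic background sequences. Ligand-free nuclear receptor dimers were incubated on the arrays for 1 h, antibodies against each partner (one per run) detected binding, and scanned fluorescence was regression-normalized. Binding z-scores take the random background probes as reference.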

[2] = test system: LXRa:RXRa (NR concentration 270 nM, RXRa partner concentration 90 nM)
How it was run: as §1

[3] = test system: LXRa homodimer (NR concentration 270 nM)
How it was run: as §1

[4] = test system: LXRb:RXRa (NR concentration 270 nM, RXRa partner concentration 90 nM)
How it was run: as §1

[5] = test system: LXRb homodimer (NR concentration 270 nM)
How it was run: as §1

[6] = test system: PPARa:RXRa (NR concentration 270 nM, RXRa partner concentration 90 nM)
How it was run: as §1

[7] = test system: PPARg:RXRa (NR concentration 180 nM, RXRa partner concentration 90 nM)
How it was run: as §1

[8] = test system: PPARg:RXRa 270nM:90nM, anti-RXR (NR concentration 270 nM, RXRa partner concentration 90 nM)
How it was run: as §1

[9] = test system: PPARg:RXRa 30nM:10nM, anti-RXR (NR concentration 30 nM, RXRa partner concentration 10 nM)
How it was run: as §1

[10] = test system: PPARg:RXRa 90nM:30nM, anti-RXR (NR concentration 90 nM, RXRa partner concentration 30 nM)
How it was run: as §1

[11] = test system: PPARg:RXRa DBDmut IVT, anti-RXR (DBD mutation: RXRa K156A/R161A, NR concentration 270 nM, RXRa partner concentration 90 nM)
How it was run: as §1

[12] = test system: PPARg:RXRa IVT, anti-PPARg (NR concentration 270 nM, RXRa partner concentration 90 nM)
How it was run: as §1

[13] = test system: PPARg DBDmut:RXRa IVT, anti-PPARg (DBD mutation: PPARg1 K132A/R137A, NR concentration 270 nM, RXRa partner concentration 90 nM)
How it was run: as §1

[14] = test system: PPARg DBDmut IVT, anti-PPARg (DBD mutation: PPARg1 K132A/R137A, NR concentration 270 nM)
How it was run: as §1

[15] = test system: PPARg homodimer (NR concentration 180 nM)
How it was run: as §1

[16] = test system: PXR:RXRa (NR concentration 270 nM, RXRa partner concentration 90 nM)
How it was run: as §1

[17] = test system: PXR homodimer (NR concentration 270 nM)
How it was run: as §1

[18] = test system: RARa:RXR (NR concentration 270 nM, RXRa partner concentration 90 nM)
How it was run: as §1

[19] = test system: RARa homodimer (NR concentration 270 nM)
How it was run: as §1

[20] = test system: RARb:RXRa (NR concentration 270 nM, RXRa partner concentration 90 nM)
How it was run: as §1

Sequence	PBM binding z-score [1]	PBM binding z-score [2]	PBM binding z-score [3]	PBM binding z-score [4]	PBM binding z-score [5]	PBM binding z-score [6]	PBM binding z-score [7]	PBM binding z-score [8]	PBM binding z-score [9]	PBM binding z-score [10]	PBM binding z-score [11]	PBM binding z-score [12]	PBM binding z-score [13]	PBM binding z-score [14]	PBM binding z-score [15]	PBM binding z-score [16]	PBM binding z-score [17]	PBM binding z-score [18]	PBM binding z-score [19]	PBM binding z-score [20]
AGTCAAAGTTCACTAGGTAACGTTAGATTCAGCT	5.17	5.24	3.17	2.95	1.04	4.7	7.15	6.57	3.45	6.1	2.64	4.82	1.46	1.15	2.91	3.95	2.61	3.1	0.915	4.65
CCTAGCAGGCCAATATGGGTCACTCAAGGCTTGA	0.719	2.76	-0.00824	1.41	-0.863	3.05	1.57	1.86	0.00421	1.15	3.27	4.11	-0.447	-0.637	0.511	1.14	-0.649	1.65	-0.474	1.44
ATAACGAGGGCAATGAGTTGATAGCACGGGTGGC	0.269	0.688	-0.402	0.00885	0.11	1.23	1.8	1.31	0.221	0.999	3.37	2.77	1.02	0.667	0.411	2	5.03	0.222	-0.438	2.02
CCGGCTGGGGCAGAAAGGTTACCATACCATCCGG	0.0889	0.439	-0.422	0.64	-1.29	1.61	0.79	1.64	-0.158	1.06	-0.851	-0.138	-1.63	-1.34	0.44	0.704	-0.199	1.52	-0.576	1.85
CAACCTAGGTCAGGGCCAGTATAGGAGGAACGTT	2.3	1.36	-0.178	0.897	-0.856	2.5	1.79	1.74	0.0391	0.938	2.7	3.26	0.0736	0.168	1.57	0.478	-0.518	1.45	0.172	3.51
TCTTCTAGATCAAGCAGGTTAAGAAAGCCTGAGT	0.122	0.597	-0.208	0.619	-0.0275	0.769	-0.479	1.7	3.16	2.53	1.76	0.683	0.767	0.698	0.504	0.69	0.108	0.523	-0.00815	0.276
